# Measured values taken from the supplement of paper PMC8728848.
# Many of the other results were omitted from the sample, so the strongest signals are more common in it than they were.
# Legend:
# Assay in all cases: glycan array binding signal (z-score within array); higher = stronger binding
# Conditions in all cases: glycan notation: IUPAC condensed, linker removed
# Fuc(a1-2)Gal(b1-3)GalNAc = molecular target: Fuc(a1-2)Gal(b1-3)GalNAc
# In short: (§1)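 The binding signal is a Z-score computed within each array. Data were drawn from 3228 arrays in the Consortium for Functional Glycomics database, restricted to those with a known protein sequence. Scores were averaged over arrays of the same protein sequence at different concentrations or buffers, and over linkers, and negative values can be taken as non-binding.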
# [1] = molecular target: Fuc(a1-2)Gal(b1-3)GalNAc(b1-4)[Neu5Ac(a2-3)]Gal(b1-4)Glc
# In short: as §1
# [2] = molecular target: Fuc(a1-2)Gal(b1-3)GlcNAc(b1-3)[Neu5Ac(a2-6)Gal(b1-4)GlcNAc(b1-6)]Gal(b1-4)Glc
# In short: as §1
# [3] = molecular target: Fuc(a1-2)Gal(b1-3)GlcNAc6S
# In short: as §1
# [4] = molecular target: Fuc(a1-2)Gal(b1-3)[Fuc(a1-4)]GlcNAc
# In short: as §1
# [5] = molecular target: Fuc(a1-2)Gal(b1-3)[Fuc(a1-4)]GlcNAc(b1-2)Man(a1-3)[Fuc(a1-2)Gal(b1-3)[Fuc(a1-4)]GlcNAc(b1-2)Man(a1-3)]Man(b1-4)GlcNAc(b1-4)GlcNAc
# In short: as §1
# Fuc(a1-2)Gal(b1-4)Glc = molecular target: Fuc(a1-2)Gal(b1-4)Glc
# In short: as §1
# Fuc(a1-2)Gal(b1-4)Glc6S = molecular target: Fuc(a1-2)Gal(b1-4)Glc6S
# In short: as §1
# [6] = molecular target: Fuc(a1-2)Gal(b1-4)GlcNAc(b1-2)Man
# In short: as §1
# [7] = molecular target: Fuc(a1-2)Gal(b1-4)[Fuc(a1-3)]GlcNAc
# In short: as §1
# [8] = molecular target: Fuc(a1-2)[Gal(a1-3)]Gal(b1-4)[Fuc(a1-3)]Glc
# In short: as §1
# [9] = molecular target: Fuc(a1-2)[Gal(a1-3)]Gal(b1-4)[Fuc(a1-3)]GlcNAc
# In short: as §1
# [10] = molecular target: Fuc(a1-2)[GalNAc(a1-3)]Gal(b1-3)GlcNAc
# In short: as §1
# [11] = molecular target: Fuc(a1-2)[GalNAc(a1-3)]Gal(b1-3)GlcNAc(b1-2)Man(a1-3)[Fuc(a1-2)[GalNAc(a1-3)]Gal(b1-3)GlcNAc(b1-2)Man(a1-6)]Man(b1-4)GlcNAc(b1-4)GlcNAc
# In short: as §1
# [12] = molecular target: Fuc(a1-3)[Gal(b1-4)]GlcNAc(b1-3)GalNAc
# In short: as §1
# [13] = molecular target: Fuc(a1-3)[Gal3S(b1-4)]GlcNAc
# In short: as §1
# [14] = molecular target: Fuc(a1-3)[GalNAc(b1-4)]GlcNAc
# In short: as §1
# [15] = molecular target: Gal(a1-4)Gal(b1-3)GlcNAc(b1-2)Man(a1-3)[Gal(a1-4)Gal(b1-3)GlcNAc(b1-2)Man(a1-6)]Man(b1-4)GlcNAc(b1-4)GlcNAc
# In short: as §1
# Gal(a1-4)GlcNAc = molecular target: Gal(a1-4)GlcNAc
# In short: as §1
# Gal(b1-3)Gal = molecular target: Gal(b1-3)Gal
# In short: as §1
# Gal(b1-3)GalNAc = molecular target: Gal(b1-3)GalNAc
# In short: as §1
# [16] = molecular target: Gal(b1-3)GlcNAc(b1-2)Man(a1-3)[GlcNAc(b1-4)][Gal(b1-3)GlcNAc(b1-2)Man(a1-6)]Man(b1-4)GlcNAc(b1-4)GlcNAc
# In short: as §1
# [17] = molecular target: Gal(b1-3)GlcNAc(b1-3)Gal(b1-4)GlcNAc(b1-3)Gal(b1-4)GlcNAc(b1-2)[Gal(b1-3)GlcNAc(b1-3)Gal(b1-4)GlcNAc(b1-3)Gal(b1-4)GlcNAc(b1-6)]Man(a1-6)[Gal(b1-3)GlcNAc(b1-3)Gal(b1-4)GlcNAc(b1-3)Gal(b1-4)GlcNAc(b1-2)Man(a1-3)]Man(b1-4)GlcNAc(b1-4)[Fuc(a1-6)]GlcNAc
# In short: as §1
# [18] = molecular target: Gal(b1-3)GlcNAc(b1-3)GalNAc
# In short: as §1
# [19] = molecular target: Gal(b1-3)[Neu5Ac(a2-6)]GalNAc
# In short: as §1
# Gal(b1-4)Gal = molecular target: Gal(b1-4)Gal
# In short: as §1
# [20] = molecular target: Gal(b1-4)GlcNAc(b1-2)Man(a1-3)[Gal(b1-4)GlcNAc(b1-2)Man(a1-6)]Man(b1-4)GlcNAc(b1-4)[Fuc(a1-6)]GlcNAc
# In short: as §1
# [21] = molecular target: Gal(b1-4)GlcNAc(b1-2)Man(a1-3)[Man(a1-6)]Man(b1-4)GlcNAc(b1-4)GlcNAc
# In short: as §1
binder,measurement,setting,value
"SHCBP1-GST (Homo sapiens), Q8NEM2 (protein) MADGSLTGGGLEAAAMAPERMGWAVEQELASLEKGLFQDEDSCSDCSYRDKPGSSLQSFMPEGKTFFPEIFQTNQLLFYERFRAYQDYILADCKASEVQEFTAEFLEKVLEPSGWRAVWHTNVFKVLVEITDVDFAALKAVVRLAEPYLCDSQVSTFTMECMKELLDLKEHRLPLQELWVVFDDSGVFDQTALAIEHVRFFYQNIWRSWDEEEEDEYDYFVRCVEPRLRLHYDILEDRVPSGLIVDYHNLLSQCEESYRKFLNLRSSLSNCNSDSEQENISMVEGLKLYSEMEQLKQKLKLIENPLLRYVFGYQKNSNIQAKGVRSSGQKITHVVSSTMMAGLLRSLLTDRLCQEPGEEEREIQFHSDPLSAINACFEGDTVIVCPGHYVVHGTFSIADSIELEGYGLPDDIVIEKRGKGDTFVDCTGADIKISGIKFVQHDAVEGILIVHRGKTTLENCVLQCETTGVTVRTSAEFLMKNSDLYGAKGAGIEIYPGSQCTLSDNGIHHCKEGILIKDFLDEHYDIPKISMVNNIIHNNEGYGVVLVKPTIFSDLQENAEDGTEENKALKIQTSGEPDVAERVDLEELIECATGKMELCARTDPSEQVEGNCEIVNELIAASTQKGQIKKKRLSELGITQADDNLMSQEMFVGIVGNQFKWNGKGSFGTFLF",glycan array binding signal (z-score),Fuc(a1-2)Gal(b1-3)GalNAc,-0.317
same,glycan array binding signal (z-score),[1],-0.821
same,glycan array binding signal (z-score),[2],-0.751
same,glycan array binding signal (z-score),[3],-0.806
same,glycan array binding signal (z-score),[4],0.085
same,glycan array binding signal (z-score),[5],0.999
same,glycan array binding signal (z-score),Fuc(a1-2)Gal(b1-4)Glc,-0.192
same,glycan array binding signal (z-score),Fuc(a1-2)Gal(b1-4)Glc6S,-0.251
same,glycan array binding signal (z-score),[6],-0.583
same,glycan array binding signal (z-score),[7],-0.113
same,glycan array binding signal (z-score),[8],-0.299
same,glycan array binding signal (z-score),[9],0.298
same,glycan array binding signal (z-score),[10],-0.199
same,glycan array binding signal (z-score),[11],-0.355
same,glycan array binding signal (z-score),[12],2.35
same,glycan array binding signal (z-score),[13],-0.161
same,glycan array binding signal (z-score),[14],0.35
same,glycan array binding signal (z-score),[15],4.1
same,glycan array binding signal (z-score),Gal(a1-4)GlcNAc,-0.477
same,glycan array binding signal (z-score),Gal(b1-3)Gal,0.702
same,glycan array binding signal (z-score),Gal(b1-3)GalNAc,-0.251
same,glycan array binding signal (z-score),[16],2.98
same,glycan array binding signal (z-score),[17],3.45
same,glycan array binding signal (z-score),[18],0.539
same,glycan array binding signal (z-score),[19],-1.01
same,glycan array binding signal (z-score),Gal(b1-4)Gal,-0.879
same,glycan array binding signal (z-score),[20],0.409
same,glycan array binding signal (z-score),[21],0.6
